Values joined by “and” are separate entries in the source; they are usually repeats but may differ in a detail not shown here. Equal values may be shown once. The campaign covered roughly 420,000 compounds. About 50,000 (12%) were called active. Roughly 26% stayed inconclusive and do not appear here. The call rests on the fitted dose curve; in most records, active means well fitted inhibition curve with a large enough effect; inconclusive means small, poorly fitted or top-dose-only effect; inactive means flat fitted curve, though single readings scatter. The list comes from a sample in which actives are over-represented; it also holds similar structures and randomly drawn compounds. A call without a number means that no potency is given here.
Assay: qHTS for Inhibitors of human tyrosyl-DNA phosphodiesterase 1 (TDP1): qHTS in cells in presence of CPT; further: nearly all actives have a fitted effect of over 55% in size
Conditions: chicken DT40 Tdp1-/-;hTDP1 cells + 20 nM CPT, ATP luminescence, 48 h; series mostly up to 46.2 µM
Outline: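 Chicken DT40 Tdp1-/- cells complemented with human TDP1, 400 cells/well, exposed to compounds plus 20 nM camptothecin for at least 48 h at 37 C; viability read as ATP content by CellTiter-Glo luminescence.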
Potency means the concentration at half of the fitted maximal effect.

| SMILES | Potency |
| --- | --- |
| COc1cc2c(cc1OC)C(C(=O)Nc1cc(C)c(OC)c(C)c1)CC(=O)N2 (stereo not given) | inactive |
| CCN1CCN(c2ccc(S(=O)(=O)N3CCCCC3)cc2NC(=O)c2cccc(NC(C)=O)c2)CC1 | inactive |
| CC(C)c1ccc(Cc2nnc(NCCCO)[nH]c2=O)cc1 | inactive |
| Nc1nc(SCC(=O)NN(c2ccccc2)c2ccccc2)n[nH]1 | inactive |
| O=C(c1cccc([N+](=O)[O-])c1)N1CCN(C(=O)c2ccco2)CC1 | inactive |
| CC1CCCCC1NC(=O)c1cc(=O)[nH]c2ccccc12 (stereo not given) | inactive |
| O=[N+]([O-])c1ccccc1S(=O)(=O)Nc1cccc2cccnc12 | 794 nM (active) and 3.26 µM (active) |
| CCCNC(=O)c1ccc(Cl)c(Cl)c1 | inactive |
| COc1ccc(S(=O)(=O)N2CCc3ccccc32)cc1C(=O)Nc1cc(S(C)(=O)=O)ccc1Cl | 9.2 µM (active) |
| COc1cc(CCN=Cc2ccccc2O)c([N+](=O)[O-])cc1OC | inactive |
| COc1ccc(NC(=O)c2ccc(C#CC(C)(C)O)cc2)cc1 | inactive |
| O=C(CCn1nnnc1CN1CCOCC1)N1CCC(c2ccccc2Cl)C1 (stereo not given) | inactive |
| COc1ccc2c(C)cc(SCC(=O)NCC3CCCO3)nc2c1 (stereo not given) | inactive |
| C(=Nc1ccc(/C=C/c2ccnc3ccccc23)cc1)Nc1ccc(/C=C/c2ccnc3ccccc23)cc1 | 10 µM (active) |
| Cc1ccc(S(=O)(=O)N2CCOCC2)cc1NC(=O)COC(=O)c1cnccn1 | inactive |
| CC(=O)Nc1c(-c2ccc(C)cc2)nc2ccc(Cl)cn12 | inactive |
| CN1CCN2c3ccccc3Cc3ccccc3[C@@H]2C1 | 13.3 µM (active) |
| COc1ccc(-c2n[nH]c(C)c2-c2ccc(OC)c(OC)c2)c(O)c1 | 20.6 µM (active) |
| Oc1[nH]c2ccccc2c1N=Nc1c(F)c(F)c(F)c(F)c1F | 8.2 µM (active) |
| COc1ccc(C(=O)NNC(=S)NC(=O)c2ccccc2[N+](=O)[O-])cc1 | 18.4 µM (active) |
| Cc1cc(Nc2ccc(C(=O)N3CCCCC3)cc2)c2cccc(C)c2n1 | inactive |
| CCOc1cccc(NC(=O)c2ccc(F)c(S(=O)(=O)N(CC)c3cccc(C)c3)c2)c1 | 18.4 µM (active) |
| COCOCCn1cc(CN2CCS(=O)(=O)N(Cc3ccc(-c4ccc(OC)cc4)cc3)C(CC(C)C)C2=O)nn1 (stereo not given) | 16.4 µM (active) |
| COc1ccc(C2=CC(c3ccccc3Cl)n3nc(-c4ccc(Cl)cc4)nc3N2)cc1 (stereo not given) | inactive |
| Cc1cccc(-n2ccnc2SCC(=O)Nc2cccc3ccccc23)c1C | 23.1 µM (active) |

| SMILES | Potency |
| --- | --- |
| O=C(C[C@H]1C(=O)N(c2ccc(F)c(F)c2)C[C@@H]1Cc1ccccc1)Nc1ccccc1 | 11.2 µM (active) |
| COc1cc2c(cc1OC)[C@@H](Cc1cc(OC)c(OC)c(OC)c1)[N+](C)(CCCOC(=O)CC/C=C/CCC(=O)OCCC[N+]1(C)CCc3cc(OC)c(OC)cc3[C@H]1Cc1cc(OC)c(OC)c(OC)c1)CC2 (stereo not given in full) | inactive |
| Cc1cc(C2=NNC(=Nc3ccc(S(=O)(=O)N4CCOCC4)cc3)SC2)c(C)n1CC1CCCO1 (stereo not given) | 5.17 µM (active) |
| CC(OC(=O)c1ccc(Cl)cc1O)C(=O)NCCC1=CCCCC1 (stereo not given) | inactive |
| Cc1ccc(S(=O)(=O)N2CCN(Cc3cccc(C)c3O)CC2)cc1 | inactive |
| CCCCN(CCCC)CC(O)Cn1c2ccccc2c(=O)c2ccccc21 (stereo not given) | inactive |
| CCOC(=O)C1=C(COC(=O)[C@H](C)NS(=O)(=O)c2ccccc2F)NC(=O)NC1C (stereo not given in full) | inactive |
| CCOc1cc(C2C(C(=O)Nc3ccc(OC)cc3)=C(C)Nc3nc(SC)nn32)ccc1O (stereo not given) | inactive |
| CC(C)CCNC(=O)C(C)N(C(=O)Cn1nnc(-c2ccc(F)cc2)n1)C1CCCC1 (stereo not given) | inactive |
| CCOc1ccc(S(=O)(=O)NCC2CCCO2)cc1 (stereo not given) | inactive |
| Cc1ccc(N(CCC(=O)O)S(=O)(=O)c2cccc(C(F)(F)F)c2)cc1 | inactive |
| Cc1cccc(C(=O)NCC(=O)OCC(=O)N(C)CC(=O)Nc2ccccc2Cl)c1 | inactive |
| CCOc1ccccc1N(CC)C(=O)c1cc2ccc3cccnc3c2[nH]1 | 5.8 µM (active) |
| COc1ccccc1CC(=O)Nc1ccc(S(=O)(=O)N2CCCC2)cc1 | inactive |
| Nc1ncc(S(=O)(=O)Nc2ccc(OC(F)(F)F)cc2)cn1 | inactive |
| COc1ccccc1C(=O)Nn1cnnc1 | inactive |
| OCC1(Cc2ccccc2C(F)(F)F)CCN(Cc2ccncc2)CC1 | inactive |
| COc1cc(/C=C(\C#N)c2nc3ccccc3[nH]2)ccc1O | 25.9 µM (active) |
| C[C@H]1NS(=O)(=O)c2cc(Cl)ccc2O[C@@H]1c1ccccc1 | inactive |
| Clc1cccc(N=C2NN=C(c3ccc4c(c3)OCCO4)CS2)c1 | 20.6 µM (active) |
| COc1cccc2c(O)cc(=O)n(C)c12 | inactive |
| Clc1ccc(-c2cccc3nccn23)cc1 | inactive |
| O=C(c1nnc(-c2ccc(Cl)cc2)o1)C1CCCC1 | inactive |
| CCN(C(=O)COC(=O)c1ccccc1O)c1cccc2ccccc12 | inactive |
| CCNC(=O)N1CCNC(=O)C1CC(=O)Nc1ccc(C(=O)OCC)cc1 (stereo not given) | inactive |

| SMILES | Potency |
| --- | --- |
| CCc1c(C)nc2cc(C)[nH]n2c1=O | inactive |
| COc1cc(C2C3C(=O)N(c4ccccc4)C(=O)C3ON2c2ccccc2)ccc1O (stereo not given) | inactive |
| COc1ccc(C(=O)CN(C(=O)c2ccc(Cl)cc2)N2C(=O)c3ccccc3C2=O)cc1 | inactive |
| Cc1cccc(NC(=O)c2cccc(C(F)(F)F)c2)c1 | inactive |
| Cc1ccc(C)c(S(=O)(=O)N2CCCOC2CNC(=O)C(=O)NC2CCCCC2)c1 (stereo not given) | inactive |
| CCOC(=O)C1CCN(S(=O)(=O)c2cc(F)ccc2OC)CC1 | inactive |
| O=C(CN1C(=O)NC2(CCCCC2)C1=O)NCCc1c[nH]c2ccccc12 | inactive |
| COc1ccccc1NC(=O)c1cc(Cl)nc2ccccc12 | inactive |
| CN1CCN(S(=O)(=O)c2cccc(C(=O)Nc3cccc(S(N)(=O)=O)c3)c2)CC1 | inactive |
| Cc1ccc(NC(=O)COC(=O)C2CC2)cc1S(=O)(=O)N1CCOCC1 | inactive |
| CC1(C)CC2CC(C)(CN2c2ncnc3ccc(Br)cc23)C1 (stereo not given) | 5.17 µM (active) |
| O=C(c1ccco1)N1CCN(c2cccc(Cl)c2)CC1 | inactive |
| Cc1cc(C)c(C(=O)CSc2nc(C)cc(=O)[nH]2)c(C)c1 | inactive |
| COc1cc(C(=O)N(Cc2ccc(C(C)C)cc2)C2CCS(=O)(=O)C2)cc(OC)c1OC (stereo not given) | inactive |
| CC(=O)N1CC(C)c2scc(C)[n+]2-c2ccccc21 (stereo not given) | inactive |
| Nc1ncnc2c1ncn2[C@@H]1O[C@H](C(=O)NCC(F)(F)F)[C@@H](O)[C@H]1O | inactive |
| O=C(CN1CCN(S(=O)(=O)/C=C/c2ccccc2)CC1)Nc1ccc(N2CCOCC2)cc1 | inactive |
| Cc1csc(NC(=O)CSc2nnc(-c3cccnc3)o2)n1 | inactive |
| COc1cc(/C=C/c2ccc(/C=C/c3cc(OC)c(OC)c(OC)c3)cc2)cc(OC)c1OC | inactive |
| COc1ccc(S(=O)(=O)N2CCN(CC(=O)N3CCNC3=O)CC2)cc1OC | inactive |
| CCn1c(C)cc(=O)cc1-c1ccc(Cl)cc1 | inactive |
| Cn1cc(CCC(=O)NC2CC2)c2ccccc21 | inactive |
| O=C(C[C@H]1C[C@H](C(=O)N2CCOCC2)[C@@]2(CCC3CCCC3)c3[nH]c4ccc(Cl)cc4c3CCN2C1=O)NCc1ccco1 | 20.6 µM (active) |
| CC(C)(C)C(=O)CSc1nc2ccccc2o1 | inactive |
| CCOC(=O)C1(CCOC)CCN(Cc2ccc(C(=O)OC)cc2)CC1 | inactive |

| SMILES | Potency |
| --- | --- |
| CC(=O)c1sc(N/N=C\c2ccc(C)cc2)nc1C | inactive |
| COc1cc(S(=O)(=O)N2CCN(C(=O)C3CC3)CC2)ccc1NC(C)=O | inactive |
| Cc1nn(Cc2ccc(F)cc2)c(C)c1NC(=O)c1noc2c1CCc1ccccc1-2 | 25.9 µM (active) and 4.61 µM (active) |
| CNc1ccc([N+](=O)[O-])cc1C(=O)O | inactive |
| CCOC(=O)N1CCN(S(=O)(=O)c2ccc(C(=O)Nc3ccc(F)cc3F)cc2)CC1 | 2.59 µM (active) |
| COc1ccc(CC(=O)N[C@@H]2c3cc(OC)c(OC)cc3C[C@H]2OCc2ccccc2)cc1 | inactive |
| CCS(=O)(=O)Nc1ccc(C(=O)NCCSc2ccccc2)cc1 | inactive |
| CS(=O)(=O)c1ccc(Cl)c(NC(=O)COC(=O)c2cccc(S(=O)(=O)N3CCCC3)c2)c1 | inactive |
| CCCNC(=O)C1CCC(Cn2c(=O)c3sccc3n(Cc3ccccc3F)c2=O)CC1 (stereo not given) | 14.6 µM (active) |
| O=C(Nc1nnc(S(=O)(=O)N2CCCc3ccccc32)s1)c1cccc(F)c1 | 16.4 µM (active) |
| CCCC(=O)N1CCC1(C)C(=O)NCc1ccc(SC)cc1 (stereo not given) | inactive |
| Cc1ccc(S(=O)(=O)Oc2ccc(/C=N/NC(=O)c3c(Cl)cnn3C)cc2)cc1 | inactive |
| COC(CNC(=O)Cn1ncc2ccsc2c1=O)OC | inactive |
| CCOc1cc(C=NNC(=O)CCCC(=O)NN=Cc2ccc(O)c(OCC)c2)ccc1O | inactive |
| Cc1c(Cl)cccc1NC(=S)NCC(O)c1ccccc1 (stereo not given) | inactive |
| CCOc1ccc(NC(=S)N2CCCCCC2)cc1 | inactive |
| CCN1N=C(c2ccccc2)CCC1=O | inactive |
| O=C(NCCOc1ccccc1)c1ccccc1F | inactive |
| COc1ccc(Cl)cc1NC(=O)COc1ccc2c(c1)OCO2 | inactive |
| CCCc1cc(=O)[nH]c(SCC(=O)Nc2sc3c(c2C#N)CCCC3)n1 | inactive |
| C=CCn1c(SCc2ccc(C(=O)NCCO)cc2)nc2ccccc2c1=O | inactive |
| COCCNC(=O)c1cc2c(Br)ccc(Br)c2nc1N | inactive |
| CCn1c(SCC(=O)NC2CC2)nnc1-c1ccncc1 | inactive |
| O=C(NCc1ccncc1)C(=O)NCC1OCCN1S(=O)(=O)c1ccc(Br)cc1 (stereo not given) | inactive |
| CC(=O)c1cc(-c2ccccc2)n(CC(=O)NC2CCCCC2)c1C | inactive |

Source: PubChem BioAssay AID686979 (National Center for Advancing Translational Sciences (NCATS), 2013)
